# D1 ag – agonists of human D1 dopamine receptor; AID 504660; HEK293 T-REx D1 cells, calcium flux, agonist mode; activation, % at 2 µM; actives 1% (n = 360,000); P21728; also: 0% is about no effect
#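 Tetracycline-induced HEK293 TREx D1 cells, force-coupled to calcium signalling, were dye-loaded with a no-wash calcium kit. Compound was pin-added after a 10 s baseline. Fluorescence was read kinetically at 1 cycle/s for 180 s, with calcium rises flagged as agonism.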
# TRHR PAM – allosteric enhancers of human TRH receptor. enhancement, % at 2 µM. P34981. actives 0.66% (n = 360,000). TRHR cells, fluo-8 calcium fluorescence, EC20 TRH enhancement; in the data active = enhancement above about 30%; also: 0% is about no effect
# Target sequence (P34981 whole entry, looked up): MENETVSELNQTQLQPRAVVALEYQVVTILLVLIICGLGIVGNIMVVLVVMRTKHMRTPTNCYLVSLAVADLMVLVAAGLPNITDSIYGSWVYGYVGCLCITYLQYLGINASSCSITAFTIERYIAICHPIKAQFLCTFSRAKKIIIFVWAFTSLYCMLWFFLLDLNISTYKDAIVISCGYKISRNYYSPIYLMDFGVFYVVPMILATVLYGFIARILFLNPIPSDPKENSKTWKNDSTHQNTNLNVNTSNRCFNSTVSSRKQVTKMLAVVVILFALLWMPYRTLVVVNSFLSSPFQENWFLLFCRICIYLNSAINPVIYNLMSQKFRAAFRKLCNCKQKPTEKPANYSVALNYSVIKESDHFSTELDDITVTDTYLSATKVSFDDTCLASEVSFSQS
#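 TRHR-expressing cells loaded with fluo-8 calcium dye were read kinetically (ex 480/em 530) during compound addition, then stimulated with an EC20 of TRH (10 nM final). Enhancement of the Gq-mediated intracellular calcium response was scored.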
# D1 PAM – enhances dopamine response at the human D1 receptor. AID 504651. HEK293 TREx D1 cells, calcium flux, dopamine EC20 potentiation. actives 0.036% (n = 360,000). potentiation, % at 10 µM; in the data active = potentiation above about 30%; also: 0% is about no effect
# TRHR agonist – TRH receptor (human) agonism | TRHR cells, calcium flux fluo-8, FDSS agonist mode | activation, % at 2 µM | actives 0.18% (n = 360,000) | AID 493084; also: 0% is about no effect
#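 TRHR-expressing cells loaded with fluo-8 calcium dye; 23 nL library compound pin-transferred, kinetic FDSS fluorescence (Ex 480/Em 530) recorded about 180 s for agonist-induced calcium release, before a 10 nM TRH EC20 addition for potentiator mode.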
# D1 antag – human D1 dopamine receptor antagonism | P21728 | HEK293 TREx D1 cells, calcium flux, dopamine EC80; hits give low values | activity change, negative = inhibition, % at 10 µM | actives 3.2% (n = 360,000) | AID 504652; in the data active = activity change below about -30%; also: % is scaled to controls: 0 for no effect and ±100 for the full control effect
#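 Compound effects on dopamine-evoked calcium signalling were measured in tetracycline-induced HEK293 Trex D1 cells. Dopamine at EC80 followed a 180 s compound pre-read, and fluorescence was tracked kinetically for 180 s more.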
# Starred values were filed as active, the others as inactive; . = not tested or not shown. This is a sample that favours compounds with a hit; in the whole collection about 4.6% have one here. Rule as the data show it, unless noted: active = activation above about 30%; inactive = the rest.
SMILES,D1 ag,TRHR PAM,D1 PAM,TRHR agonist,D1 antag
NC(=O)C1CCN(c2nc(C3CC3)nc3c2nnn3Cc2ccccc2)CC1,0,30*,6,-1,22
COc1cccc(C(=O)N2CCN(C(=O)C3COc4ccccc4O3)CC2)c1 (configuration not stated),3,4,-2,0,-32*
COc1ccccc1OCCC(=O)OCC(=O)NCc1ccc(Cl)cc1,1,4,-1,-1,-3
Cc1c(C(=O)NCC2COc3ccccc3O2)oc2ccc(S(=O)(=O)N3CCOCC3)cc12 (configuration not stated),7,-1,-2,2,1
CCc1ccc(N(C(=O)c2snc(C(N)=O)c2N)C(C(=O)NCC2CCCO2)c2cccs2)cc1 (configuration not stated),-1,-5,-1,0,25
O=C(C1=C[C@@H]2[C@H]3C(=O)N(c4ccccc4)C(=O)[C@H]3[C@@H](C(=O)c3ccc(Cl)cc3)N2C=C1)c1ccccc1,4,2,-4,1,1
COc1ccc2c(n1)Sc1nc3ccccc3nc1N2,262*,10,2,90*,-24
COc1cc(NC(=O)C2Cc3ccccc3N2C(=O)c2ccccc2)cc(OC)c1 (configuration not stated),1,4,1,0,-1
COc1ccc(C(=O)COC(=O)c2sc(C)nc2C)cc1Cl,11,1,-5,1,-24
CCOc1ccccc1OCCN1CCCC1,6,-8,-1,0,-34*
COc1ccc(C(CCNCc2ccc(F)cc2)c2ccc(F)cc2)cc1 (configuration not stated),46*,1,10,5,0
COc1ccc(CCNC(=O)c2cnn(-c3cccc(C)c3)c2C2CCNCC2)cc1OC,1,12,-2,-2,5
O=C1CC(NNC(=O)c2ccccc2)C(=O)N1 (configuration not stated),2,-5,-5,0,-40*
Cc1cc(N2CCC(C)CC2)nc2ccc(NC(=O)Cc3ccccc3Br)cc12,0,-4,0,0,-2
CC(NC(=O)c1ccc(Br)o1)C1CCCO1 (configuration not stated),0,-6,-10,0,-31*
O=C(CSc1ccccc1)Nc1cccc(S(=O)(=O)N2CCCC2)c1,5,4,-2,-1,-32*
CCS(=O)(=O)N1CCc2cc(C(=O)Nc3cccc(C)c3C)ccc21,5,1,-1,0,6
Cc1ccc(C)c(N2CCN(S(=O)(=O)c3ccc4[nH]c(=O)ccc4c3)CC2)c1,4,-3,-4,-1,-11
CCc1nc2ccc(C(=O)Nc3ccc4c(c3)OCO4)cc2nc1CC,0,39*,-4,0,-10
CCCc1ccc(Oc2c(-c3ccc(O)c(C)c3O)n[nH]c2C)cc1,35*,2,-4,3,8
COc1ccc(N2CCN(C(=O)CCCNC(=O)Cn3cnc4sc(C)c(C)c4c3=O)CC2)cc1,1,-4,6,-1,-42*
N#C/C(=C\c1ccc(N2CCOCC2)o1)c1ccccc1,0,5,-4,-2,9
O=C(N/N=C/c1ccc(-c2ccccc2[N+](=O)[O-])o1)c1cncc(Br)c1,1,1,-4,1,-19
COc1cccc(-c2nc(SCC(=O)NCC3CCCO3)c(-c3ccc(Cl)cc3)[nH]2)c1 (configuration not stated),2,-2,-4,2,-56*
COC(CN(C)C(=O)c1ccc2c(c1)NC(=O)c1ccccc1S2)OC,1,-4,-8,1,0
SMILES,D1 ag,TRHR PAM,D1 PAM,TRHR agonist,D1 antag
COc1ccccc1CNC(=O)C(=O)NCC1CCCN1S(=O)(=O)c1cccs1 (configuration not stated),6,5,-1,0,-6
COc1ccc(CCN2C(=O)N(c3ccc(F)cc3)C(=O)C2CC(=O)Nc2ccccc2)cc1 (configuration not stated),-1,-6,0,0,3
CC1CCCN(CCC(=O)Nc2ccc(F)c(F)c2)C1 (configuration not stated),5,-1,3,3,10
CCc1ccc2oc(-c3cccc(NC(=O)COc4ccccc4Cl)c3)nc2c1,-1,43*,-3,1,8
COc1ccc(-c2noc(N3CCC(C(=O)N(C)c4cc(Cl)ccc4OC)CC3)n2)cc1,-1,3,-3,0,-5
Cc1ccc(OCC(=O)Nc2ccc3[nH]c(=O)sc3c2)cc1,10,21,-3,-1,-27
Oc1cccc(NC(=S)N=Nc2c(O)[nH]c3ccccc23)c1,7,18,-19,-3,-31*
CC(C)(C)N(Cc1ccccc1)C(=O)CN1C(=O)NC2(CCCCCC2)C1=O,1,6,.,0,-75*
COc1ccc2[nH]c(C)c(CCNS(=O)(=O)c3cc(F)ccc3OC)c2c1,0,-1,-5,1,-10
CC(C)c1ccc(CN(C)C(=O)c2ccc(S(=O)(=O)NCc3ccco3)cc2)cc1,6,-1,-3,0,-30*
CCOc1ccc(-c2nc(SCC(=O)Nc3cc(F)ccc3F)n3[nH]c(=O)cc3n2)cc1,1,15,-2,0,9
N#CC(C#N)=C(N)CSc1cccc[n+]1[O-],2,35*,4,0,6
N=c1c2c(-c3ccccc3)c(-c3ccccc3)n(Cc3ccco3)c2ncn1CCCN1CCOCC1,7,0,-4,1,4
Cc1ccc(NS(=O)(=O)c2cc(C(=O)N3CCN(C)CC3)ccc2C)cc1,-1,0,-4,0,-34*
Cc1nc2ccc(NC(=O)c3ccc(C)c(S(=O)(=O)N4CCOCC4)c3)cc2s1,0,6,-1,0,12
COc1ccc(S(=O)(=O)N2CCNCC2)cc1OC,3,-3,5,0,-9
Cn1c(=O)oc2cc(S(=O)(=O)N3CCCC(C(=O)N4CCc5ccccc5C4)C3)ccc21 (configuration not stated),12,-6,.,1,-38*
COc1cccc(CN(C(=O)c2oc3ccc(Br)cc3c2C)C2CCS(=O)(=O)C2)c1 (configuration not stated),10,9,-1,1,-1
CCCCN(C)C(=O)C1CCC(CNS(=O)(=O)c2ccc3c(c2)CC(C)N3C(=O)C2CC2)CC1 (configuration not stated),3,-3,1,1,-43*
O=S(=O)(NCc1ccccc1Cl)c1ccc(-n2cccn2)cc1,9,-5,-3,-1,-31*
COc1ccc(C(=O)COC(=O)Cn2c(C)csc2=O)c(OC)c1,11,10,-2,0,-33*
Cc1ccc(-c2nc(SCC(=O)Nc3cc(S(=O)(=O)N4CCCCC4)ccc3Cl)n[nH]2)cc1,4,-12,-4,0,-35*
CNS(=O)(=O)c1ccc(C(=O)NCC(=O)NCCC(c2ccccc2)c2ccccc2)cc1,2,-2,2,-1,-15
O=C1CN(C(=O)COC(=O)c2cccs2)c2ccccc2N1,3,12,9,0,-30*
Cc1[nH]nc2c1C1(CCOC1C)C(C#N)=C(N)O2 (configuration not stated),3,-1,-4,1,-35*
CCc1cccc2c(-c3ccccc3)nc(SCC(=O)Nc3ccc(OC)cc3)nc12,2,6,1,-2,5
